From PubChem BioAssay come the findings set out here.

Values without a mark were called inactive. Calls of active or inactive are those of the source.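 Rule for the calls, unless noted: active = mean inhibition over 43.08%, the solvent-only control mean plus 3 SD; inactive = the rest.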

In the first assay the target is Nuclear receptor coactivator 3 (Homo sapiens) (UniProt Q9Y6Q9). Description: NCOA3 GAL4-fusion reporter inhibition – cell-based, luminescence, quadruplicate, confirmation (AID 588792).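 Note: 0% = DMSO treated cells and 100% = gossypol at 36 µM.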 Conditions: HEK293 GAL4-SRC3 luciferase reporter, at 3.6 µM, hits give high values. Background: Reporter assays use an easily measured gene product as a stand-in for the process of interest.
Nuclear receptor coactivator 3 (Homo sapiens), sequence (Q9Y6Q9 whole entry, looked up, the tested form may be a part): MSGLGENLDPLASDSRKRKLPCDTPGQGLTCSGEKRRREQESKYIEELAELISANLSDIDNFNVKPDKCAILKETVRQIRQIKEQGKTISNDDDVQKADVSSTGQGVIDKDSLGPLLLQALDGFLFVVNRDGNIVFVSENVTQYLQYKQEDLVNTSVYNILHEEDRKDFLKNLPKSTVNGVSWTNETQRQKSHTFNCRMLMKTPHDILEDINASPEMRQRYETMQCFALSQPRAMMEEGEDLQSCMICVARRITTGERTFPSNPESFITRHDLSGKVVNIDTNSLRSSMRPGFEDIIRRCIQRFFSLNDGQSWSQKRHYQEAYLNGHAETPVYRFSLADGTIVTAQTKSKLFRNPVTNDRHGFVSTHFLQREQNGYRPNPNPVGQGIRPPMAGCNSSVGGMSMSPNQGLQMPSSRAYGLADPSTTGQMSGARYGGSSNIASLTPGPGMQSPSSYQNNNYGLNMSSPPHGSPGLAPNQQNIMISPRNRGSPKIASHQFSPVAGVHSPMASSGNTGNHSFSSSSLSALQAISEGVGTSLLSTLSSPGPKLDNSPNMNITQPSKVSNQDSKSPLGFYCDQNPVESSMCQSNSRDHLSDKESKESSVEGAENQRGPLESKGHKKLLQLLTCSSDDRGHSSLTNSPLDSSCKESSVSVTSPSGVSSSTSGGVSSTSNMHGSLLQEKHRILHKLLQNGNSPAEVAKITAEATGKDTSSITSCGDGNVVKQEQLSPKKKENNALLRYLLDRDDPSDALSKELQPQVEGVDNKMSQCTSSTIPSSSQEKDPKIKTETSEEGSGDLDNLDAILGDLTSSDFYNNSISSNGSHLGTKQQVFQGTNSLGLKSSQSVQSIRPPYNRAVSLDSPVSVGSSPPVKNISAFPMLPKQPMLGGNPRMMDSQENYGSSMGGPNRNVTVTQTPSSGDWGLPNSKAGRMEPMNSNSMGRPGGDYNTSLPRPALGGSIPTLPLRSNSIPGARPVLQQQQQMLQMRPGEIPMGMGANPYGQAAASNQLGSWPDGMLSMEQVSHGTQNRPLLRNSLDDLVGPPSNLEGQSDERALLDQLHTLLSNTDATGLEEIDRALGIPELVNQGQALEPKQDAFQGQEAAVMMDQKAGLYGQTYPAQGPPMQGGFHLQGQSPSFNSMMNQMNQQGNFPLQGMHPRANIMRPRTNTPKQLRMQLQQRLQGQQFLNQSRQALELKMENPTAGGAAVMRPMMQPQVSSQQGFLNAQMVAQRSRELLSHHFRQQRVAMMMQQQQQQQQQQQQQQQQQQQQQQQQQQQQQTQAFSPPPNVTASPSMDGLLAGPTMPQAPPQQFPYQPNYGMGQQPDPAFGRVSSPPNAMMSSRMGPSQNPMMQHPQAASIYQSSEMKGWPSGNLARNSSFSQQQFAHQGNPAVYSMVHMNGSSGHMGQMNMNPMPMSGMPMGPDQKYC
One may read the inhibition as the change of the read-out against control, counted positive when it falls. For the compound `S=c1[nH]nc(C2CCCCC2)n1/N=C/c1ccncc1`, the inhibition is 75.2% (active).
Turning to `Cc1ccc2nc(-c3ccccc3)cn2c1`, the inhibition is 21.2%.
As to `CN1CCN(c2ccc(NC(=O)N3CCc4ccccc43)cc2)CC1`, the inhibition is 32.5%.
Take `O=C1CCCCC1Sc1nnc(-c2ccc3c(c2)OCO3)o1` (stereo not given): the inhibition is -5.91%.
For the compound `Brc1cccc(CSc2nnc(-c3ccncc3)o2)c1`, the inhibition was 45.8% (active).
In the case of `S=C(c1ccc(-c2ccccc2)cc1)N1CCOCC1`, the inhibition is 9.3%.
As to `COc1cccc(Nc2ncnc3ccc(Br)cc23)c1`, the inhibition is 43.5% (active).
Still for that read-out and setting: in the case of `COCCn1c(C)cc(C2=NNC(=NC3CC3)SC2)c1C` it was 91.2% (active); in that of `Cc1ccc(C(=O)Nc2cnc3ccccc3c2)cc1`, 44.4% (active); in that of `CCN(c1ccc(OC)cc1)c1ncnc2nc[nH]c12`, 66.8% (active).
As for `OCCN1CCN(c2ncnc3ccc(Br)cc23)CC1`, the inhibition was 68.8% (active).
As to `O=C(O)C1CC=CCC1C(=O)Nc1ccc2c(c1)OCCO2` (stereo not given), the inhibition is -15.8%.
The same measure, in the same setting: in the case of `CCCN1C=CC(=C2C(=O)c3ccccc3C2=O)C=C1` it was 65.4% (active).
Turning to `Nc1ncnc(N2CCc3ccccc32)c1[N+](=O)[O-]`, the inhibition was 85.4% (active).
For the compound `CCN(CC)c1ccc(/C=N/NC(=O)c2nnn(-c3nonc3N)c2C(C)C)c(O)c1`, the inhibition was 77.3% (active).
The same measure, in the same setting: in the case of `COCCNc1nc(Oc2cncc(Cl)c2)c2sccc2n1` it was 42.1%.
Still for that read-out and setting: then `Cc1cc(Sc2nnc(/N=C/N(C)C)s2)c2ccccc2n1`, with 9.12%.
On to `CN(Cc1nccs1)C(=O)c1cc(COc2cccc3cnccc23)on1`, for which the inhibition was 27.5%.
Turning to `CC(=O)/C(N=Nc1ccc2c(c1)OCCO2)=C(\C)O`, the inhibition was 45.3% (active).
As to `Cc1cc(C(=O)COc2cccnc2[N+](=O)[O-])c(C)n1-c1ccccc1`, the inhibition is -5.17%.
As for `Cc1cc(/C=N/Nc2ncnc(N)c2[N+](=O)[O-])c(C)n1-c1ccccc1`, the inhibition was 26%.
As to `c1cc(-c2nnc3sc(C4CCCCC4)nn23)ccn1`, the inhibition is 62.6% (active).
As for `COc1ccc(N(C(=O)CCl)C(C(=O)NC2CCCCC2)c2cccnc2)cc1` (stereo not given), the inhibition is 75.7% (active).
Turning to `O=C(Nc1ccc(C(=O)N2CCOCC2)cc1)Nc1cccc(C(F)(F)F)c1`, the inhibition was 66.9% (active).
For `CCCC(=O)NC(c1ccc(Cl)cc1Cl)c1ccc2cccnc2c1O` (stereo not given), the inhibition was 34.5%.
Turning to `CC(/C=C1\SC(=O)N(CCCC(=O)O)C1=O)=C\c1ccccc1`, the inhibition was 79% (active).
On to `CN(C)c1ccc(C(=S)Nc2ccccc2)cc1`, for which the inhibition was 39.1%.
The same measure, in the same setting: then `Cc1ccc(C(=O)CN2C(=O)c3ccccc3S2(=O)=O)cc1`, with 31.6%; and `CC(=O)Nc1nc(-c2ccc3c(c2)CC(C)N3C(=O)C2CC2)c(C)s1` (stereo not given), with 72.6% (active); and `CN(C)C(=O)c1cccc(-c2cnc3sc(NCc4ccc5c(c4)OCO5)nn23)c1`, with 53.2% (active).
For the compound `Cc1ccc(/C=C2\SC(=S)N(CCCC(=O)NNC(=O)c3ccccc3O)C2=O)cc1`, the inhibition was 73.3% (active).
Turning to `COc1ccc(-n2c(C)c([N+](=O)[O-])c3ccc(O)c(CN4CCCCC4)c32)cc1`, the inhibition was 47.4% (active).
For `c1ccc(CCc2nn3c(-c4ccncc4)nnc3s2)cc1`, the inhibition is 68.4% (active).
Consider `OCCN(CCO)CC(O)COc1ccc(C23CC4CC(CC(C4)C2)C3)cc1` (stereo not given), for which the inhibition was 23.8%.
Take `Cc1ccc2occ(/C=N/NC(=O)[C@@H](N)Cc3ccccc3)c(=O)c2c1`: the inhibition was 37.9%.
Regarding `CCn1c(Oc2ccccc2F)nc2c1c(=O)n(C)c(=O)n2C`, the inhibition is 63% (active).
For the compound `O=C(c1cncc(Br)c1)N1CCc2ccccc2C1`, the inhibition was 46.3% (active).
As for `O=C(NC1CCCCC1)C(c1cccnc1)N(C(=O)CCl)c1ccc(F)cc1` (stereo not given), the inhibition was 78.3% (active).
With `COc1ccc(/C=C2/SC(=S)N(CCCC(=O)Nc3ccccc3C(=O)O)C2=O)cc1`, the inhibition was 22%.
Regarding `CCc1ccc(-c2nc(CSCC(=O)NCc3ccco3)c(C)o2)cc1`, the inhibition was 33.8%.

In the next assay the test system is transactivating tegument protein VP16 (Human herpesvirus 1), Gal4-VP16 luciferase reporter. Description: repression of VP16-driven luciferase reporter – cell-based, luminescence, high throughput, counter-screen for SRC3 inhibitor project (AID 588794; in the data active = inhibition above about 30%). Conditions: mammalian cells, at 3.6 µM, hits give high values.
Turning to `S=c1[nH]nc(C2CCCCC2)n1/N=C/c1ccncc1`, the inhibition was 60.4% (active).
Regarding `Cc1ccc2nc(-c3ccccc3)cn2c1`, the inhibition was -9.75%.
Take `CN1CCN(c2ccc(NC(=O)N3CCc4ccccc43)cc2)CC1`: the inhibition is 13.4%.
With `O=C1CCCCC1Sc1nnc(-c2ccc3c(c2)OCO3)o1` (stereo not given), the inhibition was -22.1%.
Regarding `Brc1cccc(CSc2nnc(-c3ccncc3)o2)c1`, the inhibition is 35.2% (active).
For `S=C(c1ccc(-c2ccccc2)cc1)N1CCOCC1`, the inhibition is 4.1%.
Same read-out and setting: then `COc1cccc(Nc2ncnc3ccc(Br)cc23)c1`, with 31% (active); and `COCCn1c(C)cc(C2=NNC(=NC3CC3)SC2)c1C`, with 87.2% (active).
Same read-out and setting: in the case of `Cc1ccc(C(=O)Nc2cnc3ccccc3c2)cc1` it was 9.25%; in that of `CCN(c1ccc(OC)cc1)c1ncnc2nc[nH]c12`, 45.6% (active).
Consider `OCCN1CCN(c2ncnc3ccc(Br)cc23)CC1`, for which the inhibition is 41.1% (active).
Regarding `O=C(O)C1CC=CCC1C(=O)Nc1ccc2c(c1)OCCO2` (stereo not given), the inhibition is -7.19%.
`CCCN1C=CC(=C2C(=O)c3ccccc3C2=O)C=C1`: the inhibition is 51.3% (active).
As to `Nc1ncnc(N2CCc3ccccc32)c1[N+](=O)[O-]`, the inhibition was 61.3% (active).
The same measure, in the same setting: then `CCN(CC)c1ccc(/C=N/NC(=O)c2nnn(-c3nonc3N)c2C(C)C)c(O)c1`, with 72.6% (active).
Consider `COCCNc1nc(Oc2cncc(Cl)c2)c2sccc2n1`, for which the inhibition was 29.7% (active).
For the compound `Cc1cc(Sc2nnc(/N=C/N(C)C)s2)c2ccccc2n1`, the inhibition is 40.5% (active).
In the case of `CN(Cc1nccs1)C(=O)c1cc(COc2cccc3cnccc23)on1`, the inhibition was 36.1% (active).
For the compound `CC(=O)/C(N=Nc1ccc2c(c1)OCCO2)=C(\C)O`, the inhibition was -50.6%.
Turning to `Cc1cc(C(=O)COc2cccnc2[N+](=O)[O-])c(C)n1-c1ccccc1`, the inhibition is -52.9%.
Take `Cc1cc(/C=N/Nc2ncnc(N)c2[N+](=O)[O-])c(C)n1-c1ccccc1`: the inhibition was 12.4%.
Turning to `c1cc(-c2nnc3sc(C4CCCCC4)nn23)ccn1`, the inhibition is 37.2% (active).
`COc1ccc(N(C(=O)CCl)C(C(=O)NC2CCCCC2)c2cccnc2)cc1` (stereo not given): the inhibition is 56.5% (active).
Consider `O=C(Nc1ccc(C(=O)N2CCOCC2)cc1)Nc1cccc(C(F)(F)F)c1`, for which the inhibition was 43.2% (active).
For `CCCC(=O)NC(c1ccc(Cl)cc1Cl)c1ccc2cccnc2c1O` (stereo not given), the inhibition was 28.6%.
As for `CC(/C=C1\SC(=O)N(CCCC(=O)O)C1=O)=C\c1ccccc1`, the inhibition is 73.6% (active).
Consider `CN(C)c1ccc(C(=S)Nc2ccccc2)cc1`, for which the inhibition is 13.3%.
The same measure, in the same setting: in the case of `Cc1ccc(C(=O)CN2C(=O)c3ccccc3S2(=O)=O)cc1` it was 48.8% (active); in that of `CC(=O)Nc1nc(-c2ccc3c(c2)CC(C)N3C(=O)C2CC2)c(C)s1` (stereo not given), 58.6% (active); in that of `CN(C)C(=O)c1cccc(-c2cnc3sc(NCc4ccc5c(c4)OCO5)nn23)c1`, 35.7% (active).
As for `Cc1ccc(/C=C2\SC(=S)N(CCCC(=O)NNC(=O)c3ccccc3O)C2=O)cc1`, the inhibition was 53.6% (active).
As for `COc1ccc(-n2c(C)c([N+](=O)[O-])c3ccc(O)c(CN4CCCCC4)c32)cc1`, the inhibition was 30.5% (active).
Same read-out and setting: in the case of `c1ccc(CCc2nn3c(-c4ccncc4)nnc3s2)cc1` it was 47.2% (active); in that of `OCCN(CCO)CC(O)COc1ccc(C23CC4CC(CC(C4)C2)C3)cc1` (stereo not given), 18.7%.
Regarding `Cc1ccc2occ(/C=N/NC(=O)[C@@H](N)Cc3ccccc3)c(=O)c2c1`, the inhibition is 17%.
In the case of `CCn1c(Oc2ccccc2F)nc2c1c(=O)n(C)c(=O)n2C`, the inhibition was 51% (active).
For `O=C(c1cncc(Br)c1)N1CCc2ccccc2C1`, the inhibition was 33.3% (active).
`O=C(NC1CCCCC1)C(c1cccnc1)N(C(=O)CCl)c1ccc(F)cc1` (stereo not given): the inhibition is 65.9% (active).
As to `COc1ccc(/C=C2/SC(=S)N(CCCC(=O)Nc3ccccc3C(=O)O)C2=O)cc1`, the inhibition is 11.6%.
Regarding `CCc1ccc(-c2nc(CSCC(=O)NCc3ccco3)c(C)o2)cc1`, the inhibition was 27.9%.
